hgDAF-12 ag – agonists of H. glycines DAF-12 nuclear receptor. HEK293 GAL4-hgDAF12 UAS-luciferase reporter, agonist luminescence; normalized to butyrate control. activation, % at 6.8 µM. 370,000 tested, 1.8% active;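 active means activation above a cutoff set at the mean of all screened compounds plus 3 SD, cut at about 10% in these data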;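 further: 0% = DMSO wells and 100% = sodium butyrate wells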
AHR act – human AHR activation; AHR-responsive luciferase reporter cells, luminescence; activation, % at 5 µM; 320,000 tested, 2.5% active; in the data active means activation above about 47%;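 further: 0% = vehicle wells and 100% = reference agonist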
Target sequence (P35869 whole entry, looked up): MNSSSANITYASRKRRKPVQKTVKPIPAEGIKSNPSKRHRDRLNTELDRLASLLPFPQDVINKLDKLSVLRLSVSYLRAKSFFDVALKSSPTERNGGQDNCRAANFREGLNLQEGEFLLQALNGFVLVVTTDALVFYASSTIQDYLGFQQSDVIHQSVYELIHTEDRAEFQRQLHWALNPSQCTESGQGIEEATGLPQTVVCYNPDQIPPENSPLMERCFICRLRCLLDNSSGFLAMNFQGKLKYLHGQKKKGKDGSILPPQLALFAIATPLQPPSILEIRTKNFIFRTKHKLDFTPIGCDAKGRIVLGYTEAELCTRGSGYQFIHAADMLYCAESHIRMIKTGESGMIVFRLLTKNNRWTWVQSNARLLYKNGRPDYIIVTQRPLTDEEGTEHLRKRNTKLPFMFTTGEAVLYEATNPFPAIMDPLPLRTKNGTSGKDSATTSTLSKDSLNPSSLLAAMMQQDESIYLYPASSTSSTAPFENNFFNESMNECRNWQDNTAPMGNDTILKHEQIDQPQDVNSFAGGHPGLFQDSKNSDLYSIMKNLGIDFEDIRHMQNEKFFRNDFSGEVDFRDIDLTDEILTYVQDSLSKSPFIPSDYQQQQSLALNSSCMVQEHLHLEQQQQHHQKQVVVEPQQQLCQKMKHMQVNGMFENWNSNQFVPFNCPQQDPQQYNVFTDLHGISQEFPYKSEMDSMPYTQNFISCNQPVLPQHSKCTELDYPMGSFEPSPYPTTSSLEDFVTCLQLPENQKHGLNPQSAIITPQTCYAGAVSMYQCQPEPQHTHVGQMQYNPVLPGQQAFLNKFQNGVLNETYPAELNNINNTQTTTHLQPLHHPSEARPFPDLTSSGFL
DAX1 inh-1 – DAX1 (NR0B1) inhibition, primary screen | AID 652010 | HEK293T StAR-luciferase reporter, SF-1/DAX-1 repression relief | inhibition, % at 6.8 µM | 370,000 tested, 1.1% active;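 active means inhibition above the mean over all tested compounds plus 3 SD, cut at about 3.6% in these data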;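 further: 0% = DAX-1 cells with DMSO and 100% = cells lacking DAX-1 with DMSO; higher inhibition means more luminescence from relief of DAX-1 repression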
hcDAF-12 act – activates DAF-12 receptor from parasite H. contortus | activation, % at 6.8 µM | HEK293 hcDAF-12 lit1-tk-luc reporter, luminescence; 0% DMSO, 100% Δ7-dafachronic acid | 370,000 tested, 1.4% active | AID 652067;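 active means activation above the mean of all tested compounds plus 3 SD, cut at about 5.5% in these data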;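 further: 100% = response to 3 µM Δ7-dafachronic acid high control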
ssDAF12 agonist – S. stercoralis DAF-12 activation, primary screen. activation, % at 6.8 µM. HEK293 ssDAF-12/GRIP1 lit1-tk-luc reporter, luminescence; % of 3 µM dafachronic acid response. 370,000 tested, 1% active;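 active means activation above the mean over all tested compounds plus 3 SD, cut at about 0.9% in these data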;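 further: 0% = DMSO-only wells and 100% = 3 µM delta7-dafachronic acid wells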
DAX1 inh-2 – NR0B1 (DAX1) inhibition; P51843; HEK293 Gal4-DAX1 luciferase reporter, luminescence; inhibition, % at 6.75 µM; 340,000 tested, 0.99% active;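 active means inhibition above the mean over all tested compounds plus 3 SD, cut at about 4.2% in these data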;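 further: 0% = DAX1-transfected cells with DMSO and 100% = empty-vector control cells with DMSO; inhibition shows as a rise in luminescence from relieved DAX1 repression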
The depositor's hits bear a star; . = no result given. Only some compounds are listed: those with a hit (about 5.7% of all), similar ones and a draw of the others.

SMILES	hgDAF-12 ag	AHR act	DAX1 inh-1	hcDAF-12 act	ssDAF12 agonist	DAX1 inh-2
Cc1nn(C)cc1/C=C/C(=O)c1ccc(O)cc1	11*	-2	2	3	-1	1
Cc1ccc(C(=O)Nc2nc(C)c(C(=O)N(C)C)s2)o1	2	12	4.4*	2	-1	2
Cc1cc(/C=C(/C#N)C(=O)O)c(C)n1-c1cccc2ccccc12	1	2	0	-2	0	1
Cc1cc(C)c2[nH]c3nc(SCC(=O)O)nnc3c2c1	1	50*	0	1	-1	-2
CC(=O)Nc1nc(C2CC2)cc(-c2ccccc2)c1C#N	-2	4	0	-1	-1	0
COc1cc(-c2noc(C)c2/C=C/c2ccc(N)cc2)cc(OC)c1OC	-7	71*	0	2	-1	-2
Cc1cc(C)nc(NC(=O)c2ccc(OC(C)C)cc2)n1	-2	49*	0	-1	-1	2
O=C(/C=C(\Nc1cc(Cl)c(F)c(Cl)c1)c1ccccc1)c1ccccc1	1	.	0	2	-1	.
Cc1cc(C(=O)CSc2nc(N)cc(N)n2)c(C)n1C1CC1	3	9	-1	1	-1	1
C=C1C(=O)[C@]23C[C@H]1CCC2[C@@]1(C)C(C[C@@H]3O)[C@](C)(C(=O)O)C[C@H](O)[C@@H]1O (some centres undefined)	0	.	-1	-2	-2	.
COc1cccc(NC(=O)c2ccc3nc(C)sc3c2)c1	8	-9	1	5.8*	0	5.5*
O=C(CSc1nnc(-c2ccccn2)n1-c1ccccc1)Nc1ccc2c(c1)OCCO2	1	.	-2	-1	-2	.
CCOc1cc(-c2nc3ccccc3s2)ccc1O	11*	2	1	2	-1	1
CN(C)/C=N/c1nc2nccc(-c3cccs3)n2n1	-1	75*	0	-2	-1	0
O=C(Nc1ncc2c(n1)-c1ccccc1CC2)c1cccs1	0	63*	0	4	0	0
COCC(=O)Nc1ccc2c(c1)C(=O)N(C)[C@@H]1CC[C@@H](CC(=O)OC)O[C@H]1CO2	-1	.	0	-1	-1	.
CN(C(=O)c1cccc(NC(=O)Cc2ccc(NC(=O)C3CCN(C(=O)CCc4ccccc4)CC3)cc2)c1)C1CC1	1	.	-1	0	-1	-1
CCCCN1CCN=C1N(C)C	0	4	0	-2	-1	2
CCOc1ccc2nc(NC(=O)CN3C(=O)C4CCCCC4C3=O)sc2c1 (centres undefined)	6	15	3.7*	0	-1	0
O=C(Nc1ccc(Cl)c(Cl)c1)Nc1cc(C(=O)NC2CC2)ccc1Cl	.	74*	.	.	.	.
CC(C)(CCl)C(=O)Nc1ccc(C(F)(F)F)cc1	3	-1	0	-1	1.1*	-1
COc1ccc(OC)c(C(=O)N2CCCC(Nc3ccc(F)cc3)C2)c1 (centres undefined)	0	-3	0	-1	-1	0
O=C1OCC(CO)(CO)N=C1NNc1ccccc1[N+](=O)[O-]	3	3	0	3	-1	5.2*
CCOC(=O)c1cccc(NC(=O)c2cc3ccccc3o2)c1	11*	.	2	1	-1	-3
CCOC(=O)/C(=C/C=C1\Sc2ccccc2N1CC)C(C)=O	.	46	.	.	.	-2
SMILES	hgDAF-12 ag	AHR act	DAX1 inh-1	hcDAF-12 act	ssDAF12 agonist	DAX1 inh-2
Cc1cccc(NC(=O)COC(=O)c2ccccn2)c1	2	4	0	1	-1	0
Cc1ccc(C(=O)Nc2nc(=O)n(C(=O)CC(C)C)s2)cc1	0	0	0	0	-1	1
Cc1ccc2c(c1)-c1c(cnn1CC(=O)Nc1ccccc1N1CCN(C)CC1)CO2	-1	2	-1	0	-1	0
Cc1ncc2c(c1OC(=O)c1ccccc1)COC(C)(C)OC2	1	-3	0	0	-1	5.1*
Cc1cccc(-c2nnc(SCC(=O)C(C)(C)C)n2C)c1	2	0	0	-1	-1	0
Cc1ccc2nc(SCC(=O)c3ccc4c(c3)OCO4)[nH]c2c1	3	57*	1	-1	0	0
COc1ccccc1/C=C/C(=O)OCC(=O)NC1CCCCCCC1	0	-1	-2	0	-1	-1
Cc1ccc(C)c(C(=O)Nc2nc3ccccc3[nH]2)c1	4	48*	1	0	-1	0
Cc1nc(C(C)NC(=O)CCc2nnc(-c3ccsc3)o2)cs1 (centres undefined)	-1	-1	0	-1	0	1
COc1cc(OC)cc(-c2nnc(NC(=O)CCS(=O)(=O)c3ccc(C)cc3)o2)c1	2	65*	-1	-1	-2	-1
CC(=O)Oc1ccc([C@@H]2COc3c(ccc4c3C=CC(C)(C)O4)C2)c(OC(C)=O)c1	5	0	1	2	-1	4.4*
O=C(c1ccccc1)c1ccc(N2CCN(C(=O)c3ccc(F)cc3F)CC2)c(F)c1	-1	.	-3	-3	-2	0
Cc1cc(C)nc(N/C(=N\S(=O)(=O)Cc2ccccc2)Nc2ccccc2Br)n1	3	19	1	1	0	4.4*
O=C(Nc1ccccc1)OC1CCCCc2cccnc21 (centres undefined)	-1	8	0	-1	1.7*	0
O=C(N/N=C/c1sc2ccccc2c1O)c1ccccc1	.	73*	.	.	.	-3
CC(C)C1NC(=S)N(C2CCCCC2)C1=O (centres undefined)	2	0	0	-1	1.2*	0
CCC1=[N+](CC(=O)c2ccc(Br)cc2)CCn2c(C)ccc21	3	73*	1	2	-1	1
COc1ccc(N(CCN2C(=O)c3ccccc3C2=O)C(=O)c2cccc([N+](=O)[O-])c2)cc1	-1	2	-1	-3	-1	-1
C[C@@H]1CCCCO[C@H](CN(C)S(=O)(=O)c2ccccc2)[C@@H](C)CN([C@H](C)CO)C(=O)c2cc(NC(=O)Cc3ccccc3)ccc2O1	-1	.	-1	0	-1	0
CCOc1cc(/C=N/NC(=O)CCc2n[nH]c(=O)[nH]c2=O)ccc1O	1	1	-1	1	-1	-1
O=C(/C=C/c1ccccc1Cl)Nc1cccc(S(=O)(=O)NC2=NCCCCC2)c1	2	3	0	-3	-1	-1
CCN1C(=O)[C@H]2[C@@H](c3ccc(OC)cc3)N[C@]3(CCCN(Cc4ccc(OC)cc4)C3=O)[C@H]2C1=O	1	.	0	1	-1	1
CC(Sc1nncn1C)C(=O)Nc1ccc2ccccc2c1 (centres undefined)	1	.	3	1	-1	4.6*
Cc1occc1-c1nnc(SCC(=O)NC2CCC(C)CC2)o1 (centres undefined)	1	-1	-1	-2	-1	2

Screening data as filed in PubChem.
